The source of these data is PubChem BioAssay AID651644 (National Center for Advancing Translational Sciences (NCATS), 2012).

Out of some 360,000 compounds screened, about 750 (0.21%) were called active. Another 2% or so got no clear call; they are omitted. Calls follow the shape of the dose curve; as a rule, active = well fitted falling curve with a large enough effect; inconclusive = small, poorly fitted or top-dose-only effect; inactive = no such curve, though single readings can be large or run the other way. The list comes from a sample in which actives are over-represented; it also holds similar structures and randomly drawn compounds. Where a call stands in place of a potency, no number is given.
Potency is read from the fitted curve at half-maximal effect.

This assay in a line: qHTS Assay for Inhibitors of the HIV-1 protein Vpr. Also: nearly all actives have a fitted effect of over 50% in size. As to conditions: S. pombe RE007 Vpr strain, BacTiter-Glo ATP luminescence, 24 h; series mostly up to 92.2 µM. From the text: Human immunodeficiency virus type 1 (HIV-1), the causative agent of AIDS, contains a protein called viral protein R (Vpr) that plays an important role in the viral life cycle and the pathogenesis of HIV-1.
These Vpr specific activities include cytoplasmic-nuclear shuttling, induction of cell cycle G2 arrest and cell killing. The cytoplasmic-nuclear shuttling is believed to participate in nuclear transport of the proviral integration complex (PIC). The cell cycle G2 arrest induced by Vpr is thought to suppress human immune functions by preventing T cell clonal expansion and to provide an optimized cellular environment for maximal levels of viral replication. In addition, Vpr induces apoptosis, which may contribute to the depletion of CD4 T cells in HIV-infected patients. Since the Vpr-specific activities have been linked to such clinical manifestation of AIDS as activation of viral replication, suppression of host immune responses and depletion of CD4+ T-lymphocytes, identification of new molecular probes that can inhibit the Vpr activities could potentially provide a new approach to reduce Vpr-mediated detrimental effects in HIV-infected patients, and thus prolong patient's lives. Currently, there are no anti-Vpr drugs.
A fission yeast (Schizosaccharomyces pombe) model system for the Vpr studies has been developed which measures HIV-1 Vpr-induced cell death. This assay will be used for to screen the NIH Molecular Libraries Small Molecule Repository (MLSMR) identify small molecule HIV-1 Vpr inhibitors.
NIH Chemical Genomics Center [NCGC]
NIH Molecular Libraries Probe Centers Network [MLPCN]
Assay Submitter (PI): Richard Zhao, University of Maryland
The fission yeast RE007 strain was used, which carries a single integrated copy of HIV-1 vpr gene in the yeast chromosome. The starting culture was frozen stock 100ul of yeast RE007 in 150ml of *PMG+AL medium, Incubation in 30 degree plus 99% humidity for 18 hours. Next day dispensed 2.5ul of PMG+AL medium in each well to 1536 well white solid plate, then 23nL compound were delivered to each well using a pin tool. Check OD for overnight culture and add cell density at 0.01 for each well, incubation in 30 degree plus 99% humidity for 24 hours. After add 5 ul of *BacTiter/Glo detect reagent to each well at room temperature for 5 minutes then to red out results with Viewlux CCD camera.
`O=C(Nc1ccc(Br)cn1)c1ccc([N+](=O)[O-])o1`: the Potency is 17.8 µM (active).

Consider `CC1c2nc3ccccc3n2C(CC(=O)NCCCN2CCOCC2)C(=O)N1Cc1ccccc1` (stereo not given), for which the Potency result was “inactive”.

As for `CCC(C)c1ccccc1N1CC(C(=O)N2CCN(S(=O)(=O)c3ccc(F)cc3)CC2)CC1=O` (stereo not given), the Potency entry was “inactive”.

For `FC(F)(F)C1CCCN(c2nsc3ccccc23)C1` (stereo not given), the Potency was 8.91 µM (active).

As for `O=[N+]([O-])c1ccc(C=Nc2ccc(Cl)cc2Cl)s1`, the Potency is 3.16 µM (active).

On to `CCCCOC(=O)c1ccc(N2C(=O)CC(N3CCN(C/C=C/c4ccccc4)CC3)C2=O)cc1` (stereo not given), for which the Potency result was “inactive”.

As to `Cc1ccc(S(=O)(=O)NCCCn2ccnc2)cc1C(=O)NC(C)C`, the Potency entry is “inactive”.

As for `COC(=O)[C@@H]1C[C@@]2(O)[C@H](O)[C@H](O)[C@H](O)C[C@H]2N1Cc1ccc(C)s1`, the Potency result is “inactive”.

As to `Cc1cc(C)cc(NC(=O)Cn2cnc3c(nnn3Cc3ccc(F)cc3)c2=O)c1`, the Potency entry is “inactive”.

As to `CC(C)C(c1nnnn1C1CCCCC1)N1CCN(C(=O)c2ccco2)CC1` (stereo not given), the Potency entry was “inactive”.

In the case of `Cc1cccc(C(=O)Nc2ccccc2-c2nnn(CC(=O)Nc3ccc4c(c3)OCCO4)n2)c1`, the Potency result was “inactive”.

On to `CSc1c(SCc2ccccc2)cnn(Cc2ccccc2)c1=O`, for which the Potency result was “inactive”.

Take `Cc1[nH]nc(SCC(=O)NCC(C)C)c1[N+](=O)[O-]`: the Potency entry was “inactive”.

Regarding `CCOc1ccc(CCNC(=O)CSc2cc(=O)n(C)c3ccc(Cl)cc23)cc1OCC`, the Potency entry was “inactive”.

As to `Cc1cccc(C(=O)OCC(=O)NCC(C)C)c1O`, the Potency result is “inactive”.

Take `COc1ccc(C(C)NC(=O)C2CCCC2)cc1` (stereo not given): the Potency entry is “inactive”.

Take `COc1ccc(Br)cc1CNCCc1cccc(Cl)c1`: the Potency result was “inactive”.

For the compound `CCOc1ccc(C(=O)CCC(=O)NC2=NCCS2)cc1`, the Potency result is “inactive”.

Consider `CCOc1ncccc1C(=O)Nc1ccc2c(c1)OCCO2`, for which the Potency entry was “inactive”.

With `Cc1cccc(C(=O)N2CCCC(Nc3ccc(C(C)C)cc3)C2)n1` (stereo not given), the Potency result is “inactive”.

Regarding `Cc1ccccc1-n1nc(C)c2c1N=C1C(Cl)=CC(Cl)=CN1C2c1ccc(C(=O)O)cc1` (stereo not given), the Potency result was “inactive”.

Turning to `Cc1cc(C)c2c(n1)sc1c(=O)n(-c3ccccc3)c(=O)[nH]c12`, the Potency entry was “inactive”.

On to `COc1ccc(C(=O)C(OP(=O)(OC)OC)c2ccccc2OC)cc1` (stereo not given), for which the Potency entry was “inactive”.

As for `CC1CCCC(C)N1C(=O)CN1CCN(c2nc(-c3ccc(F)cc3)cs2)CC1` (stereo not given), the Potency result was “inactive”.

`NC1=C([N+](=O)[O-])C(c2ccccc2)C2=C(CCCC2=O)O1` (stereo not given): the Potency entry was “inactive”.

Take `Cc1cccc(NS(=O)(=O)c2ccc(-c3cnc(C4CC4)o3)cc2)c1`: the Potency result is “inactive”.

In the case of `CCOC(=O)C1=C(CC)Nc2ccccc2N=C1N`, the Potency entry was “inactive”.

Take `COc1ccc(CCN(C)C(=O)C23CC4CC(CC(Cl)(C4)C2)C3)cc1OC`: the Potency entry is “inactive”.

Turning to `O=C(O)c1cscn1`, the Potency result was “inactive”.

In the case of `CC(=O)c1ccc(N2Cc3ccccc3C2)cc1`, the Potency entry was “inactive”.

With `CCOC(=O)N1CCN(S(=O)(=O)c2cc(Br)cc3c2N(C(=O)C2CC2)CC3)CC1`, the Potency result is “inactive”.

With `O=C(Nc1ccc(F)cc1)Nc1nnc([C@H]2C[C@H](O)[C@@H](CO)O2)s1`, the Potency result was “inactive”.

For `CCOC(=O)C(Cc1ccc(N)cc1)N1C(=O)c2ccccc2C1=O` (stereo not given), the Potency result was “inactive”.

As to `Oc1ccccc1CNc1ncc(Br)cc1Br`, the Potency is 35.5 µM (active).

Consider `Cc1cc(NC(=O)Cn2nc(C(F)(F)F)c3c2CCCC3)no1`, for which the Potency result was “inactive”.

Regarding `COC(=O)/C=C\C(=O)Nc1cccc([N+](=O)[O-])c1`, the Potency was 7.94 µM (active).

Regarding `COC(=O)c1cc(C(=O)OC)cc(N2C(=O)CC(N3CCN(c4ccccc4)CC3)C2=O)c1` (stereo not given), the Potency entry is “inactive”.

On to `Cc1cc(C)cc(NC(=O)c2cccc(NC(=O)C3C4CC5OC(=O)C3C5C4)c2)c1` (stereo not given), for which the Potency entry is “inactive”.

With `O=C(c1cccc(Br)c1)N1CCN(C2=NS(=O)(=O)c3ccccc32)CC1`, the Potency result is “inactive”.

On to `O=C(CNCc1cccs1)Nc1cc(S(=O)(=O)N2CCCC2)ccc1Cl`, for which the Potency result was “inactive”.

With `O=C(NCCc1ccccn1)c1cccnc1Oc1ccc(Cl)cc1`, the Potency result is “inactive”.

For the compound `O=C(CC1OC(=O)c2ccccc21)NC1CCCCC1` (stereo not given), the Potency result was “inactive”.

Regarding `Cc1[nH]c(C)c(S(=O)(=O)N2CCC(C)CC2)c1C(=O)N1CCCC1`, the Potency result is “inactive”.

With `CC(C)(C)C(=O)Nc1ccc(C(=O)N/N=C/c2ccccc2OC(=O)c2ccc(Cl)cc2Cl)cc1`, the Potency entry is “inactive”.

Consider `CCCn1cc(SCC(N)=O)c2ccccc21`, for which the Potency result was “inactive”.

In the case of `COc1cccc2c1CCC(NC(C)=O)C2=O` (stereo not given), the Potency result is “inactive”.

In the case of `CCCCc1c(O)nc2n(c1=O)CCS2`, the Potency result is “inactive”.

Turning to `CN(C)C(CNC(=O)c1cc(Br)c(Br)s1)c1ccco1` (stereo not given), the Potency result was “inactive”.

As for `Cn1c(=O)cc(OCCCC(=O)N2CCN(c3ccccn3)CC2)c2ccccc21`, the Potency entry is “inactive”.

`CC(NC(=O)COC(=O)C1CCN(S(=O)(=O)c2ccccc2C(F)(F)F)CC1)c1ccccc1` (stereo not given): the Potency entry is “inactive”.

As to `O=C1C=CC(=O)N1c1ccc(N2CCCCC2)cc1`, the Potency was 2.82 µM (active).

Turning to `Cc1ccc(-c2nn(-c3ccc(F)cc3)cc2C(=O)NCC(c2cccs2)N2CCOCC2)cc1` (stereo not given), the Potency result was “inactive”.

Regarding `C=CS(=O)c1sc(Cl)c(N2CCOCC2)c1[N+](=O)[O-]` (stereo not given), the Potency is 12.6 µM (active).

In the case of `O=C(COC(=O)CCCNC(=O)c1ccc(Cl)cc1)Nc1cc(Cl)ccc1Cl`, the Potency result is “inactive”.

Regarding `CCOC(=O)c1ccc(-n2c(C)nc3c(cnn3-c3ccccc3C)c2=O)cc1`, the Potency result was “inactive”.
